From PubChem BioAssay AID1018 (Sanford-Burnham Center for Chemical Genomics, 2008)
About 15 (0.007%) of roughly 200,000 compounds were called active. This is one part of a sample in which actives are shown more often than they occur. Unmarked numbers belong to inactive results. Cut-off read from the data, not from the text of the source: active = displacement above about 50%; inactive = the rest.

The compounds below were run against E3 ubiquitin-protein ligase XIAP (Homo sapiens) (UniProt P98170) (assay: XIAP antagonists, biochemical, IAP family, fluorescence polarization (AID 1018)). Conditions: XIAP BIR domain, fluorescence polarization peptide displacement; at 20 µM; stronger effect = higher value.
Sequence of E3 ubiquitin-protein ligase XIAP (Homo sapiens) (P98170 whole entry, looked up, the tested form may be a part): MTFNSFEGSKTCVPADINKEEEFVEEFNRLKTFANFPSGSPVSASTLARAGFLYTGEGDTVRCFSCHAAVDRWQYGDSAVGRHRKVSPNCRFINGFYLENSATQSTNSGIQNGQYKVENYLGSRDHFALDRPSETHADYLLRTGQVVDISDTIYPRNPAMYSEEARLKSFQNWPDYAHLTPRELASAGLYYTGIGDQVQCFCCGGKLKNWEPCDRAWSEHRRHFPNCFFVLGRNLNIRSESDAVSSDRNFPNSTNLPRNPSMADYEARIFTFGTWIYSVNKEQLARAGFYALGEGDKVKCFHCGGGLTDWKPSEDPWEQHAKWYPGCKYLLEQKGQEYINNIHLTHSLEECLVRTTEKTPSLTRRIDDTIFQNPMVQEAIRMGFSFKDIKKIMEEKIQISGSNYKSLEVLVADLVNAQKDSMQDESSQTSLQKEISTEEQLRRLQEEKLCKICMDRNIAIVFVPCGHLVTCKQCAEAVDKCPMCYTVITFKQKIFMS

SMILES	displacement
Cc1ccc(S(=O)(=O)N2CCOCC2)cc1NC(=O)COC(=O)c1ccccc1OCc1c(C)noc1C	0.2%
O=C(c1ccc2c(=O)n(C3CCCC3)c(=S)[nH]c2c1)N1CCCCCC1	68.1% (active)
Cc1ccc(NC(=O)c2cccc(Cl)c2)nc1	-1.6%
COC(=O)c1cn(NC(=O)c2ccc3c(c2)OCO3)c(=O)c2ccccc12	-3.5%
Cc1onc(-c2c(F)cccc2Cl)c1C(=O)N1CCc2ccccc2C1	-8.4%
CC(=O)NC1C(=O)N(CCc2ccccc2)c2ccccc21 (configuration not stated)	1.5%
O=C(CCCC(=O)OCC(Cl)=C(Cl)Cl)Nc1cccc(F)c1	-3.5%
Cc1ccc(NC(=O)c2ccc(-n3cncn3)c([N+](=O)[O-])c2)cc1	-3.6%
O=C(O)CCc1nc(-c2ccc(Cl)cc2)no1	-3.7%
CCC(/C=N/NC(=O)C(=O)N/N=C/C(CC)CC)CC	-0.2%
COC(=O)C(NNc1ccccc1C)(NC(=O)c1ccc(F)cc1)C(F)(F)F (configuration not stated)	-3.9%
O=C(O)CCCNc1cc(N2CCC3(CC2)OCCO3)c2noc3c2c1C(=O)c1ccccc1-3	87.1% (active)
CC(=O)Nc1cc(C)c(S(C)(=O)=O)c(C)c1	-8.9%
Cc1cc(F)ccc1N1CCC(N2CCN(C(C)C)C(CCO)C2)CC1 (configuration not stated)	-1.1%
CC(=O)c1cc(-c2ccccc2)n(CC(=O)Nc2cc(C)cc(C)c2)c1C	-1%
Cc1cc(=O)[nH]c(S/C=C/c2ccccc2)n1	0.7%
Cc1ccc(CNC(=O)Cn2cc(C(F)(F)F)ccc2=O)cc1	-2.9%
CCNc1ccc2noc3c2c1C(=O)c1ccccc1-3	-8.9%
CCOC(=O)c1c(C)[nH]c(C)c1C(=O)CSc1nnc(-c2ccncc2)n1C	-0.3%
O=C1c2ccccc2-c2onc3ccc(NCc4ccco4)c1c23	76.4%
CC(C)Oc1cccc(C(=O)C2CCCN(Cc3ccc4nonc4c3)C2)c1 (configuration not stated)	-5.9%

SMILES	displacement
O=C(c1cc(COc2ccc(F)cc2F)on1)N1CCSCC1	-0.5%
Cc1ccccc1N(CC(=O)O)S(C)(=O)=O	-4.6%
O=c1c(Cc2ccc(F)cc2)c(O)ccn1CCc1ccccn1	-4.4%
CCOC(=O)c1c(C(=O)OCC)c(C)n(N2C(=O)CSC2=S)c1C	-39.5%
CC(=O)COc1cc(C)cc2oc(=O)c(C)c(C)c12	61.1% (active)
COc1ccc(NC(=O)CSc2nnc(NC(=O)c3ccccc3C(=O)O)s2)cc1	-4.3%
CCC/C=N/NC(=O)c1ccc(F)cc1	-5.5%
CCN1/C(=C/c2ccc3cc(C)ccc3[n+]2CC)Sc2cc(C)ccc21	1.8%
Cc1cc(C(=O)NCc2ccc(C(=O)O)o2)c(C)o1	-8.1%
CCN1/C(=C/c2ccc3cc(C)ccc3[n+]2C)Sc2ccc3sccc3c21	72.1% (active)
Cc1ccc(NC(=O)COC(=O)c2ccc3c(c2)NC(=O)C2CCCN32)cc1 (configuration not stated)	-1.5%
CSc1nnc(-c2cccs2)n1-c1ccccc1	0.8%
Cc1ccc(C(NC(N)=O)c2ccccc2C)cc1 (configuration not stated)	-1.9%
CC(=O)C(C(C)=O)C1(O)C(=O)c2ccccc2C1=O	-3.4%
Cc1nn2cc(-c3ncc(C(F)(F)F)cc3Cl)cnc2c1Br	-5.1%
CCC(C)(C(=O)NC1CCCC1)N(Cc1cccs1)C(=O)c1ccc2c(c1)OCO2 (configuration not stated)	-5.3%
COc1ccc(NC(=O)c2cc(OC)c(OC)cc2OC)c(S(=O)(=O)N2CCOCC2)c1	-3.3%
O=C(OCCC1Oc2cccnc2NC1=O)c1ccc(F)cc1 (configuration not stated)	-2.6%
CN1CCN(C2CCCCCC2)CC1	-7.6%
CCN(CC)CCN(C(=O)c1c(F)cccc1F)c1nc2cc(C)cc(C)c2s1	-3.6%
Cc1sc2ncn(-c3ccccc3)c(=O)c2c1C	4.2%

SMILES	displacement
S=c1[nH]nc(CN2CCCCC2)n1-c1ccc(Cl)cc1	-9.6%
Cc1cc(OCC(=O)C(C)(C)C)c2c(C)c(C)c(=O)oc2c1	-1.7%
Cc1ccc(N=N/C(=C\O)C(=O)c2ccc(Cl)cc2)cc1	-7.5%
Cn1nccc1C(=O)Nn1cnnc1	1.6%
CCOC(=O)CSC(=S)NC(=O)c1ccc(OC)cc1	-1.6%
Cc1[nH]n(-c2ccc([N+](=O)[O-])cc2)c(=O)c1C=NCCN1CCN(C(=O)c2ccccc2)CC1	-2.6%
Cn1c(=O)[nH]c(=O)c2c1nc(N1CCCCC1)n2CCSc1nc2ccccc2o1	-3.9%
Cc1cc(NC(=O)COn2nnc3ccc(Cl)cc32)no1	-5.1%
Cc1c(N)cccc1-n1cnnn1	-4%
CCOC(=O)c1c(-c2ccccc2)oc2ccc(O)c(CN3CCN(C)CC3)c12	-5.2%
C[N+]1(CC(=O)OCCCc2ccccc2)CCCC1	-9.6%
O=C(COc1cccc(NC(=O)c2cccc([N+](=O)[O-])c2)c1)c1ccc(Br)cc1	-6.2%
Cc1ccc(Cn2nnc3c(=O)[nH]c(C4CCN(S(=O)(=O)c5ccc(F)cc5)CC4)nc32)cc1	63.3% (active)
O=C(NCCCO)c1ccc(CSc2nc3ccccc3[nH]2)cc1	-4%
CN(C)CCNC(=O)c1ccccc1	-5.4%
CC(C)(C)n1nnnc1C(c1cccnc1)N1CCN(c2cccc(C(F)(F)F)c2)CC1 (configuration not stated)	-2.9%
COc1ccc(CN2C(=O)c3cccnc3C2Nc2cc(Cl)c(OC)cc2OC)cc1 (configuration not stated)	9.6%
O=C(Cn1cc(CCO)nn1)N1CCNCC1	-26.3%
Cc1ccc(N/C(N)=N/c2nc(CSc3ccc(C)cc3)cc(=O)[nH]2)cc1	1.1%
CCCc1cc(=O)[nH]c(SCC(=O)N(CC)C2CCS(=O)(=O)C2)n1 (configuration not stated)	-4.4%
